Screens as filed in PubChem.
gsp ag = qHTS for Agonist of gsp, the Etiologic Mutation Responsible for Fibrous Dysplasia/McCune-Albright Syndrome: qHTS. gsp mutant cells, cAMP HTRF, 30 min. Potency, µM (doses to about 76.9 µM), for inactives: at the highest dose activation (cAMP increase), hits mostly activators. hit rate 0.13% among 340,000; active means well fitted activation curve with a large enough effect; inconclusive means small, poorly fitted or top-dose-only effect, or another doubt; inactive means no such curve, though single readings can be large or run the other way; cell line not stated here;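 further: phosphodiesterase inhibitor Ro 20-1724 added with compounds to block cAMP breakdown; potency means the concentration at half of the fitted maximal effect; nearly all actives have a fitted effect of over 60% in size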
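Cells in DMEM/10% FBS with G418 were pretreated with compounds in DMSO plus […] (300 uM stock) for 30 min at 37C. cAMP was measured by HTRF (cAMP-d2 plus anti-cAMP antibody-K) after 30 min at room temperature.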
TSHR antag = Antagonists of the Thyroid Stimulating Hormone Receptor: HTS campaign; Thyrotropin receptor (Homo sapiens), P16473; TSHR-expressing cells, TSH-stimulated cAMP HTRF, 2 h; hits give low values; activity change, negative = inhibition, % at 11.5 µM; hit rate 0.2% among 330,000; AID 504810, 2011;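 active means activity change below a set negative limit, meaning inhibition stronger than a set level, cut at about -70% in these data; inconclusive means activity change between two set negative limits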; further: on the % scale 0 is the no-effect control and ±100 the full control effect
Target sequence (P16473 whole entry, looked up): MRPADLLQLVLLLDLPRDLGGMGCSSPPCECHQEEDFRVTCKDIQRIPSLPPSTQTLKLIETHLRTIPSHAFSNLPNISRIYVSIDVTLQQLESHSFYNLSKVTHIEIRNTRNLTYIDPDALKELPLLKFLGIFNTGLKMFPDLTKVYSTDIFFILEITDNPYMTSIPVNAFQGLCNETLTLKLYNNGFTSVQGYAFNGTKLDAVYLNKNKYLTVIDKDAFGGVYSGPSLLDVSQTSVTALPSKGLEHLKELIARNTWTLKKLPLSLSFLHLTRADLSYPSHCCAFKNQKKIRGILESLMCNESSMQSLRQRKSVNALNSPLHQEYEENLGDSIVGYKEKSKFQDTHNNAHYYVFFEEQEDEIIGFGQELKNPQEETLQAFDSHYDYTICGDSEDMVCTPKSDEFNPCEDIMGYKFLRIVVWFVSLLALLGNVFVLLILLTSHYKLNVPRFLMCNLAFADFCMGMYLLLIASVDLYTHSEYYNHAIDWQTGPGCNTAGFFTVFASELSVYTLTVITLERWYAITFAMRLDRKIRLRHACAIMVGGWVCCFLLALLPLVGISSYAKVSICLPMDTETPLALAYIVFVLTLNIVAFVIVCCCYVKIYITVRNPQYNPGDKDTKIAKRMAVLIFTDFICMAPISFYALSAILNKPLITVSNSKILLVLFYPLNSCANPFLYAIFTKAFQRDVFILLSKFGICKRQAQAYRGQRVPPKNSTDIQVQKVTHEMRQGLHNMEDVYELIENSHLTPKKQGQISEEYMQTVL
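TSHR-expressing cells, 200/well, pre-treated with compound, then stimulated with EC80 TSH (4nM final) for 2 hours at 37 deg C. cAMP measured by competitive HTRF: anti-cAMP cryptate antibody in lysis buffer plus cAMP-d2, read after 30 minutes at room temperature.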
gsp antag = qHTS for Antagonists of gsp, the Etiologic Mutation Responsible for Fibrous Dysplasia/McCune-Albright Syndrome: qHTS; Potency, µM (titrated, usually from 76.9 µM), without a hit: top-dose activity change, negative = inhibition, actives largely listed as inhibitors; gsp-mutant cells, cAMP HTRF, 30 min; hit rate 0.4% among 340,000; calls by dose curve; cell line not stated here;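 further: intracellular cAMP measured with PDE inhibitor Ro 20-1724 present during compound exposure; potency means the concentration at half of the fitted maximal effect; on the % scale 0 is the no-effect control and ±100 the full control effect; nearly all actives have a fitted effect of over 65% in size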
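G418-selected cells were plated in DMEM/10% FBS for 16-24 h at 37C, then treated with compounds plus the PDE inhibitor […] (300 uM solution added) for 30 min at 37C. Intracellular cAMP was measured by HTRF after 30 min lysis at room temperature.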
RXFP1 antagonist = qHTS Assay for Antagonists of the Relaxin Receptor RXFP1; hit rate 0.59% among 350,000; HEK293-RXFP1, relaxin-stimulated cAMP HTRF, 30 min; hits give low values; activity change, negative = inhibition, % at 57.5 µM; Relaxin receptor 1 (Homo sapiens), Q9HBX9;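 active means activity change of -60% or lower, but not beyond a set lower limit; inconclusive means change between -60% and -40%, or beyond the set limit; inactive means change above -40%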; further: on the % scale 0 is the no-effect control and ±100 the full control effect
RXFP1 ag = qHTS Assay for Agonists of the Relaxin Receptor RXFP1; Relaxin receptor 1 (Homo sapiens), Q9HBX9; HEK293T-RXFP1 cAMP TR-FRET, 30 min; response scale: percent of porcine relaxin response, buffer zero; Potency, µM (series often up to 57.5 µM), inactives show top-dose activation, hits mostly activators; hit rate 0.3% among 370,000; active means well fitted activation curve with a large enough effect; inconclusive means small, poorly fitted or top-dose-only effect; further: potency means the concentration at half of the fitted maximal effect; on the % scale 0 is the no-effect control and ±100 the full control effect; nearly all actives have a fitted effect of over 60% in size
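cAMP rise read by TR-FRET after 30 min, 37C compound exposure (up to 58 uM) in RXFP1-transfected HEK293 cells with Ro 20174 present. EC50 from Hill-equation fits, with 29 nM porcine relaxin as 100% and buffer as basal.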
The depositor's hits bear a star; ? = inconclusive; · = no result shown; [ ] = dose if it differs, or a comment. Only some compounds are listed: those with a hit (about 1% of all), similar ones and a draw of the others.

SMILES	gsp ag	TSHR antag	gsp antag	RXFP1 antagonist	RXFP1 ag
CCc1cc2c(=O)c(-c3ccc4c(c3)OCCO4)coc2cc1OS(C)(=O)=O	-16%[15.4 µM]	-27	?	-84*	-2%
CCCS(=O)(=O)c1nc(S(=O)(=O)c2ccc(C)cc2)c(N2CCN(CC)CC2)s1	?	22	14%	34	?
O=C(Nc1ccc(F)cc1)c1ccc(-n2cnc3cccnc32)cc1	·	·	·	·	-1%
O=C(NCCC1=CCCCC1)C(=O)NCC1OCCCN1S(=O)(=O)c1ccc(F)cc1 (stereo not drawn)	-6%	-22	-4%	2	1%
O=C(Nc1ccc(Cl)cc1)Nc1cccc2nsnc12	5%	-18	40µM*	-35	4%
Cc1oc(-c2ccc(Cl)cc2)nc1Cn1c(=O)cc(-c2ccccc2)c2c(C)nn(C)c21	·	·	·	-4	-1%
CC[n+]1c(/C=C/c2ccc(OC)c(OC)c2)ccc2ccccc21	-32%	-1	-5%	-1	-1%
CCOc1ccccc1C(=O)NCC(=O)NCc1ccc(S(=O)(=O)N2CCOCC2)cc1	32µM*	-4	-10%	-12	2%
Cn1ncc2cc(NC(=S)NC(=O)c3ccccc3)ccc21	-21%	-3	40µM*	1	0%
O=C(Cc1cccs1)NC1CC(=O)N(c2cccc(F)c2)C1 (stereo not drawn)	·	·	·	6	2%
CCCOC(=O)CSc1nc(N)c(C#N)c(-c2ccco2)c1C#N	-10%[15.4 µM]	·	10%	-3	·
Cc1cc(-c2ccccc2)nc(SCc2ccc(C(=O)O)o2)n1	-1%	-21	-8%[15.4 µM]	-11	-1%
CC(c1ccccc1)N1C(=O)c2ccc(C(=O)Nc3ccc(Br)cc3C(=O)O)cc2C1=O (stereo not drawn)	9%	12	35µM*	-5	-3%
N#Cc1ccccc1-c1csc(N2CCC(C(N)=O)CC2)n1	·	17	·	·	·
CCOc1ccc(-c2nnc(N3CCCCC3)c3ccccc23)cc1	-29%	-3	50µM*	-32	-1%
CC(C)CC(=O)NC(=S)Nc1ccccc1F	-18%	·	11%	-11	1%
O=C(NCCC1=CCCCC1)C(=O)NCC1OCCCN1S(=O)(=O)c1cc(F)ccc1F (stereo not drawn)	-33%	-96*	-8%	-1	4%
CCCCC1CCC(C(=O)N2CC(=O)Nc3ccc(F)cc3C2c2ccc(F)cc2)CC1 (stereo not drawn)	·	·	·	?	2%
COc1cc(N2C(=O)C=CC2=O)ccc1N1C(=O)C=CC1=O	0%	·	50µM*	?	·
O=C(CC1C(=O)NCCN1Cc1cccc(F)c1F)NCCCC1CCCC1 (stereo not drawn)	-41%	-82*	1%	0	0%
C=CCSc1nnc(NC(=O)c2cccc(S(=O)(=O)N(C)c3ccccc3)c2)s1	-1%	-35	40µM*	-28	-2%
Cc1ccc(-c2nc3cc(N)ccc3o2)cc1	?	-4	5%	8	13%
O=C(Nc1cc(S(=O)(=O)N2CCOCC2)ccc1O)c1ccc(S(=O)(=O)N2CCCCC2)cc1	-7%	-15	8.9µM*	0	·
O=C1C(Cl)=C(NC(=O)c2ccccc2)C(=O)C(Cl)=C1NC(=O)c1ccccc1	6%[15.4 µM]	-85*	?	-105*	-4%
C=C(C)CSc1nc2sc3c(c2c(=O)n1CCCC)CCCC3	·	·	·	-7	0%
Cc1cccc(Nc2nnc(SCC(O)=C(C#N)c3nc4ccccc4[nH]3)s2)c1	17%	·	-13%	-81*	·
COC(=O)[C@H](Cc1ccccc1)NC(=O)[C@@]1(C)C[C@@H]1[C@@H](NC(=O)OCc1ccccc1)c1ccccc1	·	-82*	-12%	·	4%
CC(=O)c1cc2ccccc2s1	·	·	·	14	·
Cc1ccc(N(C)C(=O)c2ccc3c(Cl)c4c(nc3c2)CCC4)cc1C	2%	2	?	-89*	1%
COc1cccc(CC2(CO)CCCN(Cc3ccc(C)s3)C2)c1 (stereo not drawn)	13%[15.4 µM]	-1	5%	-78*	-1%
